About 79,000 compounds went through this panel and 15% of them were active in at least one assay; those are over-represented in the sample as a whole. Rule as the data show it: active = growth inhibition above about 70%; inactive = the rest. Where a SMILES comes first, the peptide text is derived from it.
Legend:
[1] = NCI Yeast Anticancer Drug Screen. Data for the rad50 strain (AID 155);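 also: 0% = growth of vehicle-only cultures of the same strain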; conditions: S. cerevisiae rad50 strain growth inhibition; at 50.0 µM; stronger effect = higher value
Method in brief: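 Growth of the mutant yeast was measured after compound exposure and referenced to vehicle-treated cultures.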

[2] = NCI Yeast Anticancer Drug Screen. Data for the mec2-1 strain (AID 157); conditions: S. cerevisiae mec2-1 strain, at 50.0 µM, stronger effect = higher value
Method in brief: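 mec2-1 yeast strain, carrying an alteration in DNA damage repair or cell cycle control, was exposed to compounds; growth inhibition was measured relative to vehicle-treated controls.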

[3] = NCI Yeast Anticancer Drug Screen. Data for the sgs1 mgt1 strain (AID 161);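 also: 0% = growth of cultures given vehicle only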; conditions: S. cerevisiae sgs1 mgt1 strain, at 50.0 µM, stronger effect = higher value
Method in brief: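 Yeast cells carrying a defined DNA-repair defect were exposed to test compounds. Growth inhibition was measured relative to vehicle-treated controls.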

[4] = NCI Yeast Anticancer Drug Screen. Data for the cln2 rad14 strain (AID 165);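 also: 0% = growth equal to vehicle treated cultures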; conditions: S. cerevisiae cln2 rad14 strain, at 50.0 µM, stronger effect = higher value
Method in brief: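 Yeast carrying cln2 and rad14 alterations (cell cycle control and DNA damage repair) were exposed to compounds. Growth inhibition was measured against vehicle-treated controls.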

[5] = NCI Yeast Anticancer Drug Screen. Data for the bub3 strain (AID 167); conditions: S. cerevisiae bub3 mutant strain, at 50.0 µM, stronger effect = higher value
Method in brief: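 Whole-cell yeast assay. The mutant strain was incubated with compounds, and growth inhibition was determined by comparison with vehicle-treated cells.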

[6] = NCI Yeast Anticancer Drug Screen. Data for the mlh1 rad18 strain (AID 175); conditions: S. cerevisiae mlh1 rad18 strain growth inhibition; at 50.0 µM; stronger effect = higher value
Method in brief: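 Growth inhibition of the yeast strain was measured after compound exposure and expressed relative to vehicle-treated controls. The strain carries defined defects in DNA damage repair.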

Measured: growth inhibition

NCCCCCCCCCCC(=O)O
inactive: [1] -7.25% | [2] -7.6% | [3] -10.7% | [4] -11.2% | [5] -5.9% | [6] -2.8%

C=C(C)COC(CCC)OCC(=C)C
inactive: [1] 6.85% | [2] 8.1% | [3] -8.45% | [4] 8.85% | [5] -2.3% | [6] 21.1%

Cc1[nH]nc(C(=O)O)c1N
inactive: [1] -18.2% | [2] -20.6% | [3] -14.6% | [4] -16.1% | [5] -13.4% | [6] -7.2%

C=C[C@@H]1C(CO)=CCC2[C@H]1CCC1C(C)(C)C(=O)CC[C@]21C (stereo partly specified)
inactive: [1] -7.95% | [2] -13.4% | [3] -5.7% | [4] 2.7% | [5] 0.05% | [6] -47.1%

CC1CP(=O)(Cc2ccccc2)C(C)(c2ccccc2)C1=O (stereo unspecified)
inactive: [1] -18.4% | [2] -0.95% | [3] 31.4% | [4] -4.2% | [5] 40.2% | [6] -6.5%

CCOC(=O)/C(Cc1ccc2c(c1)OCO2)=N\O
inactive: [1] -3.05% | [2] -16.1% | [3] -12.9% | [4] -2.25% | [5] 2.25% | [6] -1.1%

Cn1c(=O)c2c(nc(NCCO)n2Cc2ccccc2)n(C)c1=O
inactive: [1] 20.1% | [2] 9.95% | [3] 7.2% | [4] 18.3% | [5] 8.45% | [6] 31.2%

CC(C)(C)[C@@H]1NC(=O)CN1C(=O)OCc1ccccc1
inactive: [1] -22.1% | [2] -35.2% | [3] -51.9% | [4] -17.1% | [5] 26.9% | [6] -11.1%

CC#CC(O)(C(=O)OC1CCCN(C)C1)C1=CC=CCC1 (stereo unspecified)
inactive: [1] 11.7% | [2] 8.25% | [3] 13.2% | [4] 5% | [5] -1.75% | [6] 27.4%

O=C1C2Cc3ccccc3CN2C(=O)N1CCN1CCCC1 (stereo unspecified)
inactive: [1] -19.1% | [2] -33.7% | [3] -12.1% | [4] 4.3% | [5] -22.6% | [6] 8%

CN(C)S(=O)(=O)Cc1ccccc1
inactive: [1] 7.95% | [2] -6.65% | [3] -6.65% | [4] -73.5% | [5] 6.75% | [6] -7.1%

CC(C)/C=C(\C#N)C(=O)O
inactive: [1] -3.2% | [2] -13.5% | [3] -1.2% | [4] -0.8% | [5] -2.65% | [6] 1.3%

O=C(Oc1ccccc1)C(c1ccccc1)c1ccccc1
inactive: [1] -9.95% | [2] 0.7% | [3] 7.95% | [4] -59.7% | [5] 16.7% | [6] -10.5%

CC(=O)c1ccc(NC(=O)/C(=N\NC(N)=O)C(C#N)CC(C)(C)C=O)cc1 (stereo unspecified)
inactive: [1] 29.3% | [2] 17.4% | [3] -2.55% | [4] 21.1% | [5] 33.6% | [6] 16.6%

NN(c1ccccc1)c1ccccc1
inactive: [1] 23.5% | [2] 6.45% | [3] 35.5% | [4] 25.9% | [5] 24.2% | [6] 19.1%

COC(=O)C1=CC(O)CCC1c1ccc(OC)cc1 (stereo unspecified)
inactive: [1] -6.2% | [2] -10.7% | [3] -13.2% | [4] -5.8% | [5] -5.45% | [6] -19.2%

Cn1c(=O)c2[nH]c(C(=O)O)nc2n(C)c1=O
inactive: [1] 17.4% | [2] -2.35% | [3] 5.7% | [4] 9.35% | [5] -8.3% | [6] 9.85%

CC(=O)NCCSSCCCCS(=O)O
inactive: [1] -19.1% | [2] -20.1% | [3] 7.85% | [4] 11.3% | [5] 6.05% | [6] -5.35%

CC1NC(=O)C2CCCN2C(=O)C2CCCN2C(=O)C(C(C)C)NC(=O)C(Cc2ccccc2)NC(=O)C(Cc2ccccc2)NC(=O)C2CCCN2C(=O)C2CCCN2C(=O)C(Cc2ccccc2)NC(=O)C(Cc2ccccc2)NC1=O (stereo unspecified) (cyclo(AFFPPFFVPP); configuration not given here)
inactive: [1] 6.65% | [2] -8.5% | [3] -2.35% | [4] 2.8% | [5] 1.25% | [6] 16.6%

NC(=O)SCC(=O)Nc1ccccc1O
inactive: [1] 14.6% | [2] -27.4% | [3] 2.25% | [4] 0.05% | [5] 0.85% | [6] -9.5%

CCCC(=O)Nc1ccc2c(ccn2COC)c1
inactive: [1] -37.2% | [2] -2.2% | [3] -2.05% | [4] 8.7% | [5] 8.45% | [6] -18.2%

Cc1nc2sccn2c1C(=O)NC(=O)Nc1ccc(Cl)cc1
inactive: [1] 0.35% | [2] -14.8% | [3] -2.75% | [4] 5.45% | [5] -9.8% | [6] -16.1%

CCC(C)(C)C1CCCCC1OC(C)=O (stereo unspecified)
inactive: [1] 7.95% | [2] -2.6% | [3] 2.55% | [4] 7.95% | [5] 2.9% | [6] 1.25%

N#C/C(=C\N1CC(=O)NC1=S)C(=O)c1ccc2ccccc2c1
inactive: [1] -20.4% | [2] 15.6% | [3] -26.2% | [4] 13.5% | [5] 3.25% | [6] -17.4%

CC1CC(OC(=O)c2ccccc2)CCC1=O (stereo unspecified)
inactive: [1] -5.6% | [2] -2.85% | [3] -7.65% | [4] 14.5% | [5] 15.6% | [6] -7.8%

O=[N+]([O-])c1ccc(CCO)cc1
inactive: [1] -4.15% | [2] -26.1% | [3] -6.85% | [4] -15.4% | [5] -10.5% | [6] -4.6%

CCCCCCC(=O)OC(C)CC(C)C (stereo unspecified)
inactive: [1] 6.25% | [2] 2.75% | [3] -0.75% | [4] -11.2% | [5] -3.7% | [6] 24.2%

CN1C(=O)C(=O)C(c2ccccc2)(c2ccccc2)C1=O
inactive: [1] 9.45% | [2] -4.55% | [3] 12.4% | [4] -53.2% | [5] 8.75% | [6] -10.8%

COc1cccc(N2C(=O)/C(=C/c3ccc(N(CCC#N)CCC#N)cc3)N=C2c2cc([N+](=O)[O-])ccc2Cl)c1
inactive: [1] 7.9% | [2] 27.9% | [3] 40.8% | [4] 32% | [5] 32.1% | [6] 28.9%

CCOC(=O)Cc1ccc(-c2csc(Nc3ccc(Cl)cc3)n2)cc1
inactive: [1] 49.9% | [2] 22.4% | [3] 35% | [4] 24.2% | [5] 24.8% | [6] 48.9%

CC1COC(c2ccc(Cl)cc2Cl)O1 (stereo unspecified)
inactive: [1] 8.35% | [2] -2.4% | [3] -1.1% | [4] 1.25% | [5] 2.75% | [6] -0.65%

C/C(N=NS(=O)(=O)c1ccc(C)cc1)=C1\C=CC=CN1O
inactive: [1] -15.9% | [2] -14.7% | [3] -6.9% | [4] -1% | [5] -2.85% | [6] -11.9%

O=C(O)C1C(C(=O)O)C2C3C4C1C1C2C3C41 (stereo unspecified)
inactive: [1] 2.9% | [2] 3.15% | [3] -4.2% | [4] -21.9% | [5] 13.3% | [6] -0.15%

COC(=O)C1(CC(=O)c2ccc(N3CCN(c4ccc(C(=O)CC5(C(=O)OC)NC(=S)NC(=O)C5C#N)cc4)CC3)cc2)NC(=S)NC(=O)C1C#N (stereo unspecified)
inactive: [1] -19.5% | [2] -0.6% | [3] -21.4% | [4] 3.95% | [5] -18% | [6] -17.1%

O=C(O)C1CCC1C(=O)O (stereo unspecified)
inactive: [1] -18.1% | [2] -24.1% | [3] -23.5% | [4] -23.9% | [5] 10.2% | [6] -2.5%

O=C(OC1CCc2ccccc2C1)c1ccc(N=Nc2ccccc2)cc1 (stereo unspecified)
inactive: [1] 24.5% | [2] 5.55% | [3] 20.7% | [4] -39.8% | [5] 5.95% | [6] 18.9%

Nc1ccc(I)cn1
inactive: [1] -3.35% | [2] 5.7% | [3] -3.65% | [4] -11.7% | [5] 14.6% | [6] -3.95%

CC(C)CC1NC(=O)OC1=O (stereo unspecified)
inactive: [1] 6.7% | [2] 0.9% | [3] -9.7% | [4] -17.6% | [5] 1.25% | [6] 0.35%

O=[N+]([O-])C(=C(N1CCCCC1)N1CCCCC1)/C(Cl)=C(\Cl)Br
inactive: [1] -31.5% | [2] 11.2% | [3] 2.7% | [4] -2% | [5] -7.15% | [6] -1.45%

CCc1nnc2ncccn12
inactive: [1] -1.15% | [2] -10.9% | [3] 4.25% | [4] -5.95% | [5] 10.4% | [6] -2.9%

O=C1OC(=O)C2C1C1CCC2C1(c1ccccc1)c1ccccc1 (stereo unspecified)
inactive: [1] 22.5% | [2] -0.95% | [3] 31.4% | [4] -4.7% | [5] -0.05% | [6] -2.85%

From PubChem BioAssay (NCI)
